# Source: PubChem (The Scripps Research Institute Molecular Screening Center)
# M1 PAM parental: counter-screen for M1 PAMs: effect in parental CHO-K1 cells | activation, % at 3 µM | 360,000 tested, 0.02% active | ATP EC20, Fluo-8 calcium fluorescence; 0% at ATP EC20, 100% at ATP max;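 active means activation above the run cutoff, the mean activation of all test compounds plus 3 SD, cut at about 40% in these data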;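 further: peak over basal fluorescence ratio in a 140 s read after ATP addition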
# CHRM4 agonist: agonists of human muscarinic M4 receptor (CHRM4) | activation, % at 3 µM | CHO-K1 hM4/Gqi5, Fluo-8 calcium fluorescence; vehicle 0%, full acetylcholine response 100% | AID 624127 | P08173 | 360,000 tested, 0.14% active;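 active means activation above the run mean over all test wells plus 3 SD, cut at about 32% in these data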;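 further: peak over basal fluorescence ratio per well then scaled between controls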
# Target sequence (P08173 whole entry, looked up): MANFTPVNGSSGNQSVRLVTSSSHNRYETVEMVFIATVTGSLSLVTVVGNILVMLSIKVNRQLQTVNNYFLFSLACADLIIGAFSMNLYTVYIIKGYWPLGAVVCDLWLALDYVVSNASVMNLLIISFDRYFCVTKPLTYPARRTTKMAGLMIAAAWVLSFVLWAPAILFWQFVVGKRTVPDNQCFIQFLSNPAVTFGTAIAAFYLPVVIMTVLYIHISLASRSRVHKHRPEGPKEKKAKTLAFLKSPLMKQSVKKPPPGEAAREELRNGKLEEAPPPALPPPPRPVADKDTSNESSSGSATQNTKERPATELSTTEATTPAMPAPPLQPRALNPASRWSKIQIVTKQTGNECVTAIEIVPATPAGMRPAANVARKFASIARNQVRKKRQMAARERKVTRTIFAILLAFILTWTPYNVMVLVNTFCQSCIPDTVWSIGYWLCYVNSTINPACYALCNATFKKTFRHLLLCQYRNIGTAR
# M4 antag: blocks acetylcholine activation of human M4 receptor; P08173; CHO-hM4 cells, ACh EC80, Fluo-8 calcium fluorescence; inhibition, % at 3 µM; 360,000 tested, 0.73% active;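 active means inhibition above its plate's cutoff, the mean inhibition of sample wells plus 3 SD, cut at about 27% in these data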
# M1 ag parental: M1 agonist counterscreen hit in parental CHO-K1 cells | 360,000 tested, 0.48% active | Fluo-8 calcium fluorescence; scaled to maximal ATP response, vehicle zero | activation, % at 3 µM | AID 602248; in the data active means activation above about 15%;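 further: untransfected CHO-K1 host cells lacking M1 receptor as counterscreen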
# CHO-K1 Ca antag: counter-screen for M1 antagonists: effect in parental CHO-K1 cells. ATP-induced calcium, Fluo-8 fluorescence. inhibition, % at 3 µM. 360,000 tested, 0.6% active. AID 602250;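 active means inhibition above a per-plate cutoff, the plate's mean sample inhibition plus 3 SD, cut at about 24% in these data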
# CHRM4 PAM: potentiates acetylcholine response at human M4 receptor. CHO-K1 hM4/Gqi5, Fluo-8 calcium fluorescence, ACh EC20; 0% = ACh EC20, 100% = maximal ACh. 360,000 tested, 0.4% active. AID 624126. P08173. activation, % at 3 µM;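 active means activation above its plate's cutoff, the mean activation of sample wells plus 3 SD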
# Numbers stand for hits; – = inactive; · = not tested or not shown; ! = not active in a repeat. In the library only some 2% were active in any assay of this set; here they are far more common.
SMILES,M1 PAM parental,CHRM4 agonist,M4 antag,M1 ag parental,CHO-K1 Ca antag,CHRM4 PAM
O=C(NC1CC1)c1cccc2c1C(=O)c1ccc(N3CCC(Cc4ccccc4)CC3)cc1S2(=O)=O,–,–,27,–,–,–
Cc1oc(-c2ccc(Cl)cc2)nc1CS(=O)CC(=O)NCCN1CCCC1 (stereo not drawn),–,–,–,–,25.3,–
O=C(O)c1cccc(NC(=S)N/N=C/c2ccccc2OCc2ccc(Br)cc2)c1,–,–,–,–,27.0,–
S=c1nc(-c2cccc(Cl)c2)[nH][nH]1,–,–,–,–,–,–
CCOC(=O)C1CCN(Cc2ccc(N(C)C)cc2)CC1,–,–,–,–,41,–
CCOC(=O)c1sc(NC(=O)CSc2ncn[nH]2)c(C#N)c1C,–,–,–,17.9,–,–
O=C1NN=COc2ccccc21,–,–,–,–,–,–
O=C(NCC(=O)N(Cc1ccc(F)cc1)C(C(=O)NCC1CCCO1)c1ccccc1)c1ccco1 (stereo not drawn),–,–,–,–,–,–
Cc1cc(C)cc(N2CC(C(=O)Nc3cc(C)on3)CC2=O)c1 (stereo not drawn),–,–,–,–,–,–
CCCOC1CCCN(Cc2nc(-c3cnccn3)no2)C1 (stereo not drawn),–,–,–,–,–,–
COc1ccc(-c2ccc(C(=O)Nc3cccc(F)c3)c3occc23)c(C)c1,–,–,–,–,–,–
CN(C(=O)CN1C(=O)c2ccccc2S1(=O)=O)c1ccccc1C(=O)O,–,–,–,–,–,–
CC(=O)NC(c1ccccc1)c1nc(-c2cccc(C(F)(F)F)c2)cs1 (stereo not drawn),–,–,–,–,29.3,–
Nc1ccc(S(=O)(=O)Nc2cnc3c(Cl)cccc3n2)cc1,–,–,–,–,–,–
COc1ccc(NC(=O)COC(=O)Cn2cnc3ccccc32)cc1,–,–,–,–,–,–
CN1CCCC1CCOC(C)(c1ccccc1)c1ccc(Cl)cc1 (stereo not drawn),·,–,98,·,·,–
Cn1c(=O)oc2cc(S(=O)(=O)NCc3cccnc3)ccc21,–,–,–,–,–,–
COc1ccc2c(c1)OC[C@H]1[C@H]2N2C(=O)c3cc(C)ccc3NC(=O)[C@@]2(C)[C@H]1c1ccccc1,–,–,–,–,–,–
O=C(Nc1ccn(Cc2ccccc2F)n1)c1ccc(COc2cccc(Br)c2)cc1,–,–,–,–,–,–
CC(=O)c1c(N2CCOCC2)nc2ccc(Cl)cc2c1-c1ccccc1,–,–,–,–,–,–
CC(C)=CCc1c(O)cc2oc3c(CC=C(C)C)c(O)c(O)c(CC=C(C)C)c3c(=O)c2c1O,–,–,–,–,24.6,–
C=CCc1cccc(CNc2cnc3ccccc3c2)c1O,–,–,–,–,39,–
COc1cccc(CN2CCNC(=O)C2CC(=O)NCCCN2CCCC2=O)c1 (stereo not drawn),–,–,–,–,–,15
CCN(CC)c1ncnc2ccc(Br)cc12,–,–,–,–,–,–
O=C(Nc1cnc2ccccc2c1)N1CCOCC1,–,–,–,–,–,19.6
SMILES,M1 PAM parental,CHRM4 agonist,M4 antag,M1 ag parental,CHO-K1 Ca antag,CHRM4 PAM
CCOC(=O)C1=C(SCC)c2cc3c(n2C1=O)CCCC3,–,–,–,–,–,–
CCc1nc2ccc(C(=O)N3CCN(C)CC3)cn2c1N(C)CCCc1ccccc1,–,–,–,–,–,–
NNC(=O)COc1ccc(-c2nccc(-c3ccc(F)cc3)n2)cc1,–,–,–,–,–,–
Cc1cccc(OC(=O)NCCOC(=O)N(O)c2ccc(Cl)cc2)c1,–,–,–,–,24,–
CCc1ccc(NC(=O)CSc2nc(NS(=O)(=O)c3ccccc3)cc(=O)[nH]2)cc1,–,–,–,–,–,–
CNC(=S)N1CCC(NC(=O)C(Cc2ccc(OC)cc2)NC(C)=O)CC1 (stereo not drawn),–,–,–,–,–,–
Cc1cc(C)nc(N/N=C/c2cn[nH]c2-c2ccc(F)cc2)n1,–,–,–,18.2,–,–
CCC(C(=O)NCCc1ccccc1)c1ccccc1 (stereo not drawn),–,–,–,–,–,–
O=C(COC(=O)c1ccc(O)cc1O)NC(=O)Cc1ccccc1,–,–,–,18,–,–
O=C(Nc1ccc(F)cc1F)c1ccc2c(c1)OCCO2,–,–,–,–,–,–
COc1ccc(Oc2nccc(-c3ccccc3)c2C#N)cc1,–,–,–,–,–,–
COc1ccc(CCC(=O)OCC(=O)Nc2sccc2C(N)=O)cc1,–,–,–,15.7,33.6,–
CCN(CC)P(=O)(Nc1ccccc1Br)c1ccc(N(C)C)cc1NC(=O)c1ccco1 (stereo not drawn),–,–,–,–,–,–
Cc1nn(C(C)C(=O)NCCc2ccco2)c(=O)c2nn(-c3ccccc3)c(C)c12 (stereo not drawn),–,–,–,–,–,50.7
C[C@@H]1CN(Cc2nc(-c3cnccn3)no2)C[C@H](C)O1,–,–,–,24.1,–,–
CCOC(=O)c1nnc(-c2cccs2)nc1NC(C)C,–,–,–,–,25,–
COc1ccc(NS(=O)(=O)c2cccc(C(=O)N(C)CC(=O)Nc3ccc(C)cc3)c2)cc1,–,–,–,–,–,–
Cc1[nH]c2ccccc2c1C(=O)CSc1nc2ccccc2c(=O)n1CCCN1CCOCC1,–,–,27,–,–,–
CC1(c2ccccc2)CC(C)(C)N2C(=O)Cc3cccc1c32 (stereo not drawn),–,–,32.7,–,–,–
CCN(C(=O)COC(=O)c1cc(C)n(-c2ccc(F)cc2)c1C)C1CCS(=O)(=O)C1 (stereo not drawn),–,–,–,–,–,–
CCCCN1CCCCC1(C)C(=O)NCc1ccc2c(c1)OCO2 (stereo not drawn),–,–,–,–,–,–
Cc1ccnc(N/C=C(\C#N)c2nc(-c3cccc(Br)c3)cs2)c1,–,135.1,30.7,84.5,38.9,–
Cc1cc(S(=O)(=O)c2ccc(Cl)cc2)nc(S(=O)(=O)c2ccc(Cl)cc2)c1C#N,–,–,88,–,–,–
Cc1ccc(OCc2cc(C(=O)N3CCC(Oc4cccnc4)CC3)no2)cc1C,–,–,–,16,25,–
COc1cc(C(=O)COC(=O)c2cc([N+](=O)[O-])ccc2N2CCOCC2)ccc1OC(F)F,–,–,28,–,–,–
SMILES,M1 PAM parental,CHRM4 agonist,M4 antag,M1 ag parental,CHO-K1 Ca antag,CHRM4 PAM
CC(=O)N1CCOc2ccc(S(=O)(=O)N(C)c3ccc(C)cc3)cc21,–,–,29.1,–,–,–
CC1(C)CC(=O)C2=C(C1)OC1=C(C(=O)CC(C)(C)C1)C2c1ccc(O)cc1O,–,–,–,–,–,–
CCCN(CCC)Cc1c(C(=O)N/N=C/C(C)=C\c2ccccc2)nnn1-c1nonc1N,–,–,–,–,–,–
CCN(CC)S(=O)(=O)c1ccc(C(=O)NCc2nnc(SCC(=O)OC)n2C)cc1,–,–,–,–,–,–
O=C(Nc1ccc(N2CCN(C(=O)c3ccccc3)CC2)cc1)c1ccc2c(c1)OCCO2,–,–,–,16,–,–
CC1CCCCC1n1c(-c2cccnc2)n[nH]c1=S (stereo not drawn),–,–,–,–,–,–
Cc1ccc(N/N=C(\C#N)C(N)=S)cc1C,–,–,–,15.6,–,–
CCC(=O)Nc1nc(-c2ccccc2)ns1,–,–,–,–,–,–
Cc1ccc(S(=O)(=O)NCCn2nc(C)nc2C)cc1,–,–,–,–,–,–
CCOC(=O)c1c(NC(=O)CSc2n[nH]c(-c3ccco3)n2)sc(C)c1C,–,–,–,–,24.3,–
